Hit rate of the full screen: of about 65,000 compounds, about 2,100 (3.2%) showed an effect of 50% or more. The median lay at about -52%. Many of the other results were omitted from the sample, so strong results are more common in it than they were.
test system: Plasmodium falciparum; assay: Screen against P. falciparum Asexual Blood Stage (ABS), at 5uM; assay type: functional, Dd2; details: tested at 5 uM

Compound	INHIBITION
Cn1c(CN2CCOCC2)cc(=O)c(O)c1CN1CCCC1	-205%
Cc1cc(C2CCCN2C(=O)CN2C(=O)OC(C)(C)C2=O)on1 (stereo not given)	-28.9%
CNc1nc(C2CCCN2C(C)=O)nc2c1CN(C1CCCC1)CC2 (stereo not given)	-71.7%
O=C(O)c1cc(-c2ccn(CC3CC3)n2)n2ccccc12	-74.2%
CC(C)(C)OC(=O)NCCc1csc(N2CCCC2)n1	-50.6%
Cc1nc(C)n(CC2CCCN2Cc2ncc(C(C)(C)C)o2)n1 (stereo not given)	61.9%
CC(C)N1CCC(CNC(=O)CCc2cc(F)ccc2F)C1 (stereo not given)	7.8%
O=C(O)c1cc(S(=O)(=O)Nc2ccc(F)cc2F)cc2c1OCCO2	-20.9%
COc1ncccc1CN1CCC2(CC1)CN(c1ccccn1)CCO2	56.5%
CC(C)NC(=O)N1CCc2onc(C(=O)NCCN(C)C)c2C1	-13.1%
COc1ccc(CCN(C)CCS(=O)(=O)c2ccc(Cl)cc2)cc1OC	-7.75%
CCS(=O)(=O)N1CCC2(CCCN(Cc3ccc(F)c(F)c3)C2=O)C1 (stereo not given)	-68%
Clc1cccc(Cl)c1CN(CCCN1CCOCC1)Cc1cccnc1	-6.41%
O=c1occ(CN2CCCCCC2)c(O)c1CN1CCOCC1	-36%
CNC(=O)C1=NOC2(CCN(Cc3nccs3)C2)C1 (stereo not given)	-90.7%
Cc1nn(C)c(N2CCOCC2)c1CNCc1ccnc(N(C)C)c1	-24.8%
O=c1[nH][nH]cc1-c1ccnc(NCCN2CCCCC2)n1	-153%
COc1ncccc1CNC1CCc2c(ccc(=O)n2C)C1 (stereo not given)	-74.3%
COc1ccc(-c2ccnc(N)c2)c(OC)c1	-90.3%
O=C(NCc1ccco1)[C@@H]1CC[C@@H]2[C@@H](CCN2Cc2ccc(F)cc2)O1	67.2%
CCOCc1ccc(CNC2=NCCCN2)cc1	55.7%
CSCC(=O)NC1CCN(C(C)c2ccccc2)CC1 (stereo not given)	-27.6%
CCOC(=O)c1ccccc1NC(=O)CN(C)Cc1ccccc1Cl	8.05%
CN(Cc1ccccc1)C(=O)CCN1C[C@H](C2CC2)[C@@H](N(C)C)C1	51.9%
O=C(C1CCC1)N1CCN(Cc2ccsc2)[C@H]2CS(=O)(=O)C[C@H]21	-87.7%
O=C(Nc1ccnc(OC2CCOC2)c1)c1ccccc1Cl (stereo not given)	-34.1%
Cc1noc(C)c1CN1CCC2(CC1)NC(=O)CC2c1ccccc1 (stereo not given)	-39.2%
CC(=O)N1CCC(n2ccc(-c3cnc(NCC(C)C)nc3)n2)CC1	-32.2%

Compound	INHIBITION
CC(C)NS(=O)(=O)c1ccccc1CNCc1cccc(O)c1	26%
CC(C)CC(=O)NCC1CCC(C(c2ccccn2)N(C)C)CC1 (stereo not given)	-110%
Cc1noc(C)c1C(=O)N1Cc2ncn(C)c2C(COCC2CC2)C1 (stereo not given)	-98.5%
Nc1nc2cn(C3CCCC3)c(=O)c-2c[nH]1	69.9%
CN(Cc1cccc(C(N)=O)c1)c1ncc(C#N)cc1Cl	-76.1%
O=C(NCc1cc[nH]n1)NCC(c1ccc(F)cc1)N1CCOCC1 (stereo not given)	-39%
O=C(c1ncoc1C1CC1)N1CCN(CCOc2ccccc2)CC1	-35.9%
C/C(NC(=O)c1ccco1)=C1/C(=O)C[C@@H]2[C@H]1C2(C)C	-86.3%
O=C(CCn1cccn1)N1CC[C@@H](c2ccc3ccccc3c2)[C@H](O)C1	15.7%
CC(C#N)CSc1ccccc1NCC(=O)NC1CCCCC1 (stereo not given)	-56.9%
Cc1cccc(-c2nccnc2C2CCCN(C)C2)c1 (stereo not given)	-10.8%
c1ccc(Cc2nnc(CN3CCc4cncnc4C3)o2)cc1	63.6%
O=C(c1cccc(Cn2ccnc2)c1)N1CCCC(n2ccnc2)C1 (stereo not given)	-59.1%
CN(C)Cc1cccc(-c2cccnc2C(=O)NCc2cn(C)cn2)c1	-167%
Cc1ccc(CN2Cc3ccccc3OC3(CCC(CO)CC3)C2)s1 (stereo not given)	-106%
Cc1cc(C)cc(N2CCN(C(=O)CCN3C[C@H]4CC[C@@H]3C4)CC2=O)c1	62.1%
C1CC(c2nnc(CN3CCCC3c3noc(C4CC4)n3)o2)C1 (stereo not given)	53.5%
COc1ccc(C)cc1CN(Cc1ncc(C)o1)C1CCN(C)C1 (stereo not given)	38.7%
COc1cccc(Cn2c(C3CCNCC3)cc3cccnc32)c1	66.1%
CC(C)c1cc(C(=O)N2CCOC3(CCCC3)C2)no1	-111%
CC(C)N(C)Cc1cnc2n1CCN(Cc1cccc(C#N)c1)C2	10.6%
O=C(CCCNC(=O)c1cnccn1)Nc1ncc[nH]1	-63.2%
CC(=O)N(Cc1ncc(C(C)C)o1)C1CCN(CC2CCC2)C1 (stereo not given)	-113%
CCN(c1ccc(C(=O)NCc2ccnc(C)n2)cc1)C(C)C	22.7%
Cc1cnn(CC2CCN(CC(O)c3ccc(F)cc3)CC2)c1 (stereo not given)	29.3%
Cc1[nH]ncc1C(=O)N1CCCN(Cc2nccn2C(C)C)CC1	11.1%
COCCOc1ccc(C(=O)N[C@@H]2CNCCC[C@H]2O)cc1	-9.34%
